Assay results published in PubChem BioAssay (NCI).
Compounds without any hit were thinned out: in the full panel of roughly 83,000, 20% have a hit.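 Cells were grown in 96-well plates and exposed to the test compound at a single concentration for 48 hours; results are reported as percent growth, with values below 10 considered active.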 Calls of active or inactive are those of the source.

The compounds below were run on HS 578T breast (assay: NCI-60 one-dose screen, 48 h (100 = growth as untreated, 0 = no growth, -100 = all killed)). Details: 10 µM unless noted.
Method: Growth inhibition of the HS 578T human tumor cell line is measured as a screen for anti-cancer activity. Cells are grown in 96 well plates and exposed to the test compound for 48 hours. Compounds are tested at a single concentration, which is 10^-5 M for most compounds. The reported endpoint is percent growth (GI% or GIPRCNT), where numbers from 0 - 100% represent growth inhibition, and numbers from -100% - 0 represent cell death. For example, a value of 40 represents 60% growth inhibition. A value of 0 means no net growth occurred over the course of the experiment. A value of -40 indicates 40% of cells at the beginning of the experiment died by the end of the experiment. A value of -100 means all cells are dead at the end of the experiment.
NCI-60 Human Tumor Cell Lines Screen was performed using the standard one-dose NCI protocol, which is described in more detail at https://dtp.cancer.gov/discovery_development/nci-60/default.htm.
Compounds with GIPRCNT values below 10 were considered active. Activity score was based on GIPRCNT using the following formula: […]
Score is 0 for GIPRCNT values of 100 or above, 50 for GIPRCNT values of 0, and 100 for GIPRCNT values of -100.

| Compound | growth |
| --- | --- |
| COc1cc(-c2csc(NC(=O)c3cc(C(F)(F)F)cc(C(F)(F)F)c3)n2)cc(OC)c1OC | 35.1% (inactive) |
| COc1cc(Cn2c(SCC(=O)Nc3ccc(Cl)cc3)nc3ccccc3c2=O)cc(OC)c1OC | 7.73% (active) |
| CC(C)(C)c1ccc(S(=O)(=O)Oc2ccc3c4c(c(=O)oc3c2)CCCCC4)cc1 | 40% (inactive) |
| CCOC(=O)C1=C(C)NC(=O)NC1c1ccc(OCC(=O)N/N=C/c2ccc(Cl)cc2)cc1 (stereo not given) | 86.6% (inactive) |
| COc1cc(/C=C\c2cc(OC)c(OC)c(OC)c2)cc(N/C=C\C(=O)c2c[nH]c3ccccc23)c1OC | 67.5% (inactive) |
| CS(=O)(=O)N(c1cc(-c2ccc3ncnc(Nc4cccc(Cl)c4)c3c2)cnc1Cl)S(C)(=O)=O | -3.12% (active) |
| COc1cc(C2C=C(C)N=C3SC=C(C)N32)cc(OC)c1OC (stereo not given) | 2% (active) |
| CC(C)(C)c1cc(-c2nc3ccc(N4CCN(CCO)CC4)cc3[nH]2)cc(C(C)(C)C)c1O | 67% (inactive) |
| COc1ccc(-c2nc3sccn3c2-c2ccnc(NCCCNS(=O)(=O)c3ccc(C)cc3)n2)cc1 | 66.2% (inactive) |
| CC1Cc2c(N(C)C)ncnc2N(C)c2ccc(Cl)cc21 (stereo not given) | -1.26% (active) |
| COc1cccc(-c2nc3sccn3c2-c2ccnc(NCCCNS(=O)(=O)c3ccccc3)n2)c1 | 103% (inactive) |
| COc1cc(C2C=C(C)N=C3SC(C)=NN32)cc(OC)c1OC (stereo not given) | 114% (inactive) |
| Cc1oc2nc[nH]c(=O)c2c1C(=O)/C=C/c1ccc(Cl)cc1Cl | 102% (inactive) |
| COC1=CC(c2ccc[nH]2)=N/C1=C\c1[nH]c(C)c(CCCn2cc(CCCCCCCCC[C@@H]3Cc4cc(O)ccc4C4CC[C@]5(C)[C@@H](O)CC[C@H]5C43)nn2)c1C (stereo not given in full) | 55.7% (inactive) |
| O=C(CC(O)c1ccncc1)c1ccccc1 (stereo not given) | -21.8% (active) |
| COc1ccc(/C=C/c2nc(N3CCOCC3)c3nc(Cl)c(Cl)cc3n2)cc1OC | 113% (inactive) |
| O=c1oc2c([nH]c3ccc4ccccc4c32)c2ccccc12 | 104% (inactive) |
| O=S(=O)(NCCCNc1cc(-c2cn(-c3ccccc3)nc2-c2cccc(O)c2)ccn1)c1cccc2ccccc12 | 15.6% (inactive) |
| O=S(=O)(NCCNc1cc(-c2cn(-c3ccccc3)nc2-c2ccccc2)ccn1)c1cccc2ccccc12 | 56.3% (inactive) |
| COc1cc(C2C=C(C)N=C3SC=CN32)cc(OC)c1OC (stereo not given) | 103% (inactive) |

| Compound | growth |
| --- | --- |
| CCCCC[C@@H]1Cc2cc(O)c(C(=O)O)c3c2[C@H](C[C@@]2(CCCO2)O3)O1 | 122% (inactive) |
| CC(=O)C1CCC(C)=CC1=O (stereo not given) | 122% (inactive) |
| O=C(Nc1ccc(I)cc1)c1cccc([N+](=O)[O-])c1O | 42.6% (inactive) |
| CCC(=O)Oc1cc(/C=C/C(=O)O[C@H]2C[C@H]3CN4CCc5c([nH]c6cc(OC)ccc56)[C@@H]4C[C@@H]3[C@@H](C(=O)OC)[C@@H]2OC)ccc1OC | 56.5% (inactive) |
| Cc1cc2c(C(C)C)c(O)c(O)c(C=NCCCCCCC(=O)O)c2c(O)c1-c1c(C)cc2c(C(C)C)c(O)c(O)c(C=NCCCCCCC(=O)O)c2c1O | 22.2% (inactive) |
| CCOP(=O)(CCN1CCN(CCCCCOc2cc3c(cc2OC)C(=O)N2CCC[C@H]2C=N3)CC1)OCC | 84.5% (inactive) |
| CSc1nc(-c2cc3ccccc3o2)cc(-c2ccc(Cl)cc2)c1C#N | 76% (inactive) |
| O=S(=O)(NCCCNc1nccc(-c2c(-c3ccccc3)nc3sccn23)n1)c1ccc(F)cc1 | 72% (inactive) |
| Cc1cc(Nc2nc(-c3ccncc3)nc3ccccc23)n[nH]1 | 22.6% (inactive) |
| CCCCC(N)(C(=O)O)C1CCCC1 (stereo not given) | 122% (inactive) |
| NC(=O)NNC(=O)c1ccccc1 | 108% (inactive) |
| Nc1c(C(=O)Nc2ccccc2)sc2nc3c(cc12)CCCCC3 | 14.5% (inactive) |
| Cc1ccc(S(=O)(=O)OC2COCOC2C(OS(=O)(=O)c2ccc(C)cc2)C2OCOCC2OS(=O)(=O)c2ccc(C)cc2)cc1 (stereo not given) | 107% (inactive) |
| CCN(C(=O)c1cc2ccccc2[nH]1)[C@H]1CCC[C@@H](NCc2ccc(OC)cc2)C1 | 89.3% (inactive) |
| COc1ccc(-c2nc3sccn3c2-c2ccnc(NCCNS(=O)(=O)c3ccc(C(F)(F)F)cc3)n2)cc1 | 41% (inactive) |
| COc1ccc(/C(=N/O)c2cc(F)c(F)c(OC)c2F)cc1O | 8.26% (active) |
| O=c1oc2cc(OS(=O)(=O)c3ccc(F)cc3)ccc2c2c1CCCCC2 | 88% (inactive) |
| COc1cccc(-c2nc3sccn3c2-c2ccnc(NCCCNS(=O)(=O)c3ccc(F)cc3)n2)c1 | 57.3% (inactive) |
| CCC(c1ccc(OC)cc1)C(CC)c1ccc(O)c(CN2CCCC2)c1 (stereo not given) | 12.4% (inactive) |
| COc1ncc(-c2ccc3ncnc(Nc4cccc(Cl)c4)c3c2)cc1N(S(C)(=O)=O)S(C)(=O)=O | 49.7% (inactive) |
